According to the supplement of paper PMC10127200:
Structures can show the parent of a compound that is named as a salt.

Each compound was assayed on A549 (assay: Euclidean distance of Cell Painting phenotypic profile (signed KS, 77 features) to DMSO centroid (dimensionless distance); 5 or 10 uM (library dependent); higher = stronger phenotypic change vs DMSO (phenoactivity)). Settings: 48 h.
Outline: (§1)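 Five cancer lines, together with a healthy fibroblast line, received library compounds for 48 h at a library-dependent 10 or 5 uM and 0.1% DMSO final. Harmony then derived 77 features from confocal 20X images (9 fields/well) of the stained cells, scoring each as a signed Kolmogorov-Smirnov statistic against same-plate vehicle wells. After plate-position correction, correlation weighting and replicate averaging at the top dose, phenoactivity was taken as each profile's Euclidean distance to the median vehicle profile.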

Row | SMILES | Euclidean distance
1 | Cc1ccc(S(=O)(=O)OCC(=O)Nc2ccc(C(=O)O)c(O)c2)cc1 | 1.22
2 | COc1ccccc1[C@H](Cn1c(=O)n(C(C)(C)C(=O)O)c(=O)c2c(C)c(-c3ncco3)sc21)OC1CCOCC1 [Firsocostat (GS-0976)] | 0.95
3 | CN1CCN2c3ccccc3Cc3ccccc3C2C1 (stereo not drawn) [Mianserin HCl] | 2.41

Each compound was assayed on DU145 in the same assay as above. Settings: 48 h.
Outline: as §1

Row | SMILES | Euclidean distance
4 | CN1CCC(OC(c2ccccc2)c2ccccc2)CC1 [Diphenylpyraline hydrochloride] | 2.19
5 | COc1cc2ncnc(Nc3cccc(Cl)c3)c2cc1OC [AG-1478 (Tyrphostin AG-1478)] | 1.45
6 | NS(=O)(=O)c1cc2c(cc1Cl)N=C(CSCc1ccccc1)NS2(=O)=O [Benzthiazide] | 1.06
7 | CCN(CC)CCNC(=O)c1ccc(N)cc1 [Procainamide HCl] | 0.74
8 | CCC(C)(C)c1ccc(CC(C)CN2C[C@@H](C)O[C@@H](C)C2)cc1 (stereo partly drawn) [Amorolfine HCl] | 0.552
9 | C[C@H]1COc2c(N3CCN(C)CC3)c(F)cc3c(=O)c(C(=O)O)cn1c23 [Levofloxacin hydrate] | 1.07
10 | O=C(Nc1ccc(S(=O)(=O)Nc2ccccc2Cl)c(Cl)c1)c1ccccn1 | 0.6
11 | O=S(=O)(O)CCS [Mesna] | 0.968
12 | CCCCOC(=O)c1ccc(N)cc1 [Butamben] | 0.906
13 | CC(C)NCC(O)COc1ccc(CCOCC2CC2)cc1 (stereo not drawn) [Betaxolol] | 0.799
14 | Cc1ccc(Nc2nccc(N(C)c3ccc4c(C)n(C)nc4c3)n2)cc1S(N)(=O)=O [Pazopanib] | 2.31
15 | C[C@@H]1O[C@@H](Oc2c(-c3ccc(O)c(O)c3)oc3cc(O)cc(O)c3c2=O)[C@H](O)[C@H](O)[C@H]1O [Quercitrin] | 0.64
16 | Cc1c(F)cccc1NC(=O)Nc1ccc(Cl)c(S(=O)(=O)[C@H]2CCCNC2)c1O | 0.758
17 | CC(O)c1cc(C(=O)N[C@@H](C)Cn2ccc(-c3ccc(C#N)c(Cl)c3)n2)n[nH]1 (stereo partly drawn) [Darolutamide (ODM-201)] | 1.04
18 | COc1ccc(-c2nc(N3CCOCC3)c3sc(CN(C)c4ncc(C(=O)NO)cn4)cc3n2)cn1 | 4.25
19 | COc1cc2nc(N3CCN(C(=O)C4COc5ccccc5O4)CC3)nc(N)c2cc1OC (stereo not drawn) [Doxazosin] | 1.55
20 | CS(=O)(=O)c1ccc([C@@H](O)[C@@H](CO)NC(=O)C(Cl)Cl)cc1 [Thiamphenicol] | 0.68
21 | CNC[C@@H](O)c1ccc(O)c(O)c1 [L-Adrenaline] | 0.94
22 | Cc1cc(OCCCS(C)(=O)=O)cc(C)c1-c1cccc(COc2ccc3c(c2)OC[C@H]3CC(=O)O)c1 | 1.26
23 | Nc1nnc(-c2cccc(Cl)c2Cl)c(N)n1 [Lamotrigine] | 0.825

Row | SMILES | Euclidean distance
24 | O=C1Nc2ccc(CN3C(=O)CSC3=O)cc2/C1=C/c1cc(CN2CCOCC2)c[nH]1 | 0.896
25 | CN(C/C=C/C#CC(C)(C)C)Cc1cccc2ccccc12 [Terbinafine] | 0.898
26 | CC(C)=CCC/C(C)=C/CC/C(C)=C/CCC(=O)OC/C=C(\C)CCC=C(C)C [Gefarnate] | 0.637
27 | CNC(=O)[C@H](Cc1c[nH]c2ccccc12)NC(=O)[C@@H](CC(=O)NO)CC(C)C [Ilomastat (GM6001. Galardin)] | 1.22
28 | CCOC(=O)Nc1ccc(NCc2ccc(F)cc2)nc1N [Flupirtine maleate] | 1.53
29 | C=CCNC(N)=S [Allylthiourea] | 0.907
30 | OCc1cc(C(O)CNCCCCCCOCCCCc2ccccc2)ccc1O (stereo not drawn) [Salmeterol] | 1.51
31 | CC[C@@H]1/C=C(\C)C[C@H](C)C[C@H](OC)[C@H]2O[C@@](O)(C(=O)C(=O)N3CCCC[C@H]3C(=O)O[C@H](/C(C)=C/[C@@H]3CC[C@@H](O)[C@H](OC)C3)[C@H](C)[C@@H](O)CC1=O)[C@H](C)C[C@@H]2OC [Ascomycin (FK520)] | 1.28
32 | O=C(O)c1cccnc1 [Nicotinic Acid] | 1.08
33 | CCc1nc2c(C)cc(N3CCN(CC(=O)N4CC(O)C4)CC3)cn2c1N(C)c1nc(-c2ccc(F)cc2)c(C#N)s1 [Ziritaxestat (GLPG1690)] | 0.685
34 | Cn1cnc(N)c2ncnc1-2 [3-Methyladenine] | 1.58
35 | CCCN(CCc1cccs1)[C@H]1CCc2c(O)cccc2C1 [Rotigotine] | 0.662
36 | CC(C)C[C@H](NC(=O)CNC(=O)c1cc(Cl)ccc1Cl)B1OC(=O)C(CC(=O)O)(CC(=O)O)O1 | 5.36
37 | CCOC(=O)C1=C(COCCN)NC(C)=C(C(=O)OC)C1c1ccccc1Cl (stereo not drawn) [Amlodipine Besylate] | 0.871
38 | CC(=O)N1C[C@H](O)C[C@H]1C(=O)O [Oxaceprol] | 0.785
39 | Nc1nc(O)c2ncn(CCC(CO)CO)c2n1 [Penciclovir] | 0.816
40 | C[C@]12C[C@H](O)[C@H]3[C@@H](CCC4=CC(=O)CC[C@@]43C)[C@@H]1CC[C@@H]2C(=O)CO [Corticosterone] | 1.47
41 | Cc1ccc(S(=O)(=O)OCC(=O)Nc2ccc(C(=O)O)c(O)c2)cc1 | 1.04
42 | COc1ccccc1[C@H](Cn1c(=O)n(C(C)(C)C(=O)O)c(=O)c2c(C)c(-c3ncco3)sc21)OC1CCOCC1 [Firsocostat (GS-0976)] | 1.31
43 | CN1CCN2c3ccccc3Cc3ccccc3C2C1 (stereo not drawn) [Mianserin HCl] | 0.876
